We go through 35 compounds from the supplement of paper PMC4723716.

± gives the uncertainty stated by the source. The full ranking holds about 9,900 compounds; the median of “viability index relative to DMSO control” is about 1, and the lowest 2% start at about 0.85. The sample as a whole holds a higher share of the lowest values than the screen did.

In this assay the test system is Plasmodium falciparum NF54 stage V gametocytes. The assay can be described thus: viability index relative to DMSO control (fraction); higher = less gametocyte killing. To be noted: 2.5 µM, incubation time: 72 h. An outline of the steps: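 Viability index is the count of red-stained particles in a well divided by the plate mean of solvent-only wells. Particles of 20–70 µm2 were counted in one imaged field per well after one to two hours with 3 µl of 2.5 µM MitoTracker Red CMXRos and 0.13% saponin. Before staining, P. falciparum NF54 stage V gametocytes in serum-free medium (0.75% gametocytemia, 1.25% hematocrit, 10 µl, 1,536-well plates) were kept with compound at 2.5 µM for 72 hr at 37°C under low oxygen.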

The mark [1] stands for this setting: library set: Broad Institute DOS.
[2] abbreviates: library set: Broad Institute Blood Stage.

Turning to `CC(C)(C)S(=O)N1Cc2cc(C(=O)NCc3ccc4c(c3)OCO4)nc(-c3cccc(-c4cccc(F)c4)c3)c2[C@@H]1CCO` (some centres undefined), under setting [1], the viability index turned out to be 1.04 ± 0.015.

In turn, `C[C@@H]1CN([C@@H](C)CO)C(=O)c2cc(NC(=O)Nc3ccccc3)ccc2O[C@@H](C)CCCCO[C@H]1CN(C)C(=O)Nc1ccccc1` yielded a viability index under setting [1] of 1.11 ± 0.13.

On to `O=C(C[C@@H]1CC[C@@H](NS(=O)(=O)c2ccc(F)cc2)[C@H](CO)O1)N1CCN(c2ccccc2)CC1`, for which the viability index under setting [1] was 1.05 ± 0.087.

Take `CCc1cnc(N2[C@H](C#N)[C@@H](c3ccc(-c4cccc(F)c4)cc3)[C@@H]2CO)s1`: the viability index under setting [1] is 1.12 ± 0.11.

`CCCN(C)C[C@H]1Oc2cc(/C=C/c3ccccc3)ccc2S(=O)(=O)N([C@H](C)CO)C[C@@H]1C` displayed a viability index under setting [1] of 1.02 ± 0.016.

Under setting [1], `C[C@@H]1CN([C@@H](C)CO)C(=O)CCCn2nncc2CO[C@H]1CN(C)S(=O)(=O)c1cn(C)cn1` displayed a viability index of 1.07 ± 0.065.

`O=C(C1CCC1)N1C[C@@H]2N[C@H](C1)[C@@H]2c1ccc(-c2cncnc2)cc1` registered a viability index under setting [1] of 1.115 ± 0.0039.

For `Cc1noc(C)c1S(=O)(=O)N(C)C[C@@H]1OCCCC[C@H](C)Oc2ccc(NC(=O)CCC(F)(F)F)cc2C(=O)N([C@@H](C)CO)C[C@H]1C`, the viability index under setting [1] was 1.03 ± 0.09.

Regarding `OC[C@H]1[C@@H](c2ccc(C3=CCCC3)cc2)[C@@H]2CN(Cc3ccncc3)CCCCN12`, the viability index under setting [1] is 0.845 ± 0.14.

Consider `COc1ccc2c3c([C@H](CO)N(Cc4nccs4)C[C@]33CCN(CC4CCCC4)CC3)n(C)c2c1`, for which the viability index under setting [1] is 0.841 ± 0.028.

Under setting [1], `C[C@@H]1CN([C@H](C)CO)C(=O)Cc2cc(NC(=O)c3ccncc3)ccc2O[C@H]1CN(C)C(=O)Nc1ccc(F)cc1` returned a viability index of 0.944 ± 0.12.

`CCCNC(=O)N1[C@H](C#N)[C@@H](c2ccc(C#Cc3cccc(F)c3)cc2)[C@@H]1CO` returned a viability index under setting [1] of 0.981 ± 0.013.

Compound `COc1ccc(S(=O)(=O)N(C)C[C@H]2Oc3c(NC(=O)Nc4cccc5ccccc45)cccc3C(=O)N([C@@H](C)CO)C[C@H]2C)cc1` showed a viability index under setting [2] of 0.767 ± 0.035.

Compound `C[C@@H]1CN([C@H](C)CO)C(=O)CCCn2cc(nn2)CO[C@H]1CN(C)C(=O)Nc1cccc2ccccc12` registered a viability index under setting [1] of 0.99 ± 0.023.

`Cc1noc(C)c1NC(=O)N[C@@H]1C=C[C@@H](CC(=O)Nc2ccc(-c3ccccc3)cc2)O[C@@H]1CO` registered a viability index under setting [1] of 0.979 ± 0.1.

Under setting [1], `O=C(N[C@H]1CC[C@@H](CCn2cc(-c3ccccc3F)nn2)O[C@H]1CO)c1ccc2c(c1)OCO2` yielded a viability index of 1.1 ± 0.06.

`CCS(=O)(=O)N1C[C@@]2(C1)CN(CC1CCOCC1)[C@H](CO)c1c2c2ccc(OC)cc2n1C` returned a viability index under setting [1] of 0.985 ± 0.037.

In turn, `CC(C)NC(=O)N1Cc2cc(C(=O)NC3CCC3)nc(-c3cccc(-c4cncnc4)c3)c2[C@@H]1CCO` returned a viability index under setting [1] of 1.01 ± 0.018.

As for `CN1C(=O)c2cc(NC(=O)C3CCOCC3)ccc2OC[C@@H]2O[C@H](CC(=O)NCc3ccccc3F)CC[C@H]21`, the viability index under setting [1] was found to be 1.04 ± 0.032.

Turning to `O=C(NC[C@@H]1[C@H](c2ccccc2)[C@@H](CO)N1C(=O)C1CCC1)NC1CCCC1`, under setting [1], the viability index was 0.976 ± 0.12.

`CCC(=O)N1[C@@H](CO)[C@@H]2c3ccccc3N(C(=O)Nc3ccc(Cl)cc3)C[C@@H]21` returned a viability index under setting [1] of 1.1 ± 0.044.

Under setting [1], `CC(=O)N1[C@H](CO)[C@@H](c2ccccc2)C12CN(S(=O)(=O)c1ccccc1)C2` came in with a viability index of 1.11 ± 0.03.

As to `COc1cccc(S(=O)(=O)N(C)C[C@@H]2OCc3ccccc3-c3c(n(C)c4ccccc34)C(=O)N([C@H](C)CO)C[C@@H]2C)c1`, the viability index under setting [1] amounted to 0.826 ± 0.058.

With `COC(=O)C[C@@H]1CC[C@H]2[C@@H](COc3ccc(NS(=O)(=O)c4ccc(C)cc4)cc3C(=O)N2C)O1`, the viability index under setting [1] is 1.07 ± 0.083.

With `C[C@H]1CN([C@@H](C)CO)C(=O)c2cc(C#Cc3ccccc3)cnc2O[C@@H]1CN(C)C(=O)c1ccccc1`, the viability index under setting [1] turned out to be 0.919 ± 0.071.

The compound `CC(C)NC[C@@H]1[C@H](c2ccc(C3=CCCCC3)cc2)[C@H](CO)N1S(C)(=O)=O` registered a viability index under setting [1] of 0.996 ± 0.022.

In turn, `OC[C@H]1Nc2ccc(C#Cc3ccc(F)cc3)cc2[C@@H]2[C@H]1CCN2Cc1ccc2c(c1)OCO2` displayed a viability index under setting [1] of 1.06 ± 0.019.

`O=C(C[C@H]1CC[C@H](NC(=O)C2CC2)[C@H](CO)O1)Nc1ccccc1`: the viability index under setting [1] was determined as 0.992 ± 0.033.

Under setting [1], `O=C(C[C@@H]1C[C@@H]2c3cc(NS(=O)(=O)c4ccc(F)cc4)ccc3O[C@@H]2[C@H](CO)O1)N1CCc2ccccc2C1` gave a viability index of 1.13 ± 0.069.

As to `COc1ccccc1C#Cc1ccc([C@H]2[C@@H](C#N)N(C(=O)C3CCCC3)[C@H]2CO)cc1`, the viability index under setting [2] is 0.583 ± 0.18.

As to `O=C(C1CCCCC1)N1[C@H](CO)[C@@H](c2ccccc2)C12CN(Cc1cccc(Cl)c1)C2`, under setting [2], the viability index was 0.748 ± 0.048.

`COCc1cn([C@@H]2C[C@@H]3O[C@H](CO)CC[C@@H]3O[C@@H]2CCc2ccc(-c3ccc(OC)cc3)cc2)nn1` displayed a viability index under setting [2] of 0.791 ± 0.041.

Consider `O=C(C1CCOCC1)N1CC(=O)N2[C@H](C1)[C@H](c1ccc(C#CCc3ccccc3)cc1)[C@@H]2CO`, for which the viability index under setting [1] was determined as 1.09 ± 0.14.

In turn, `CC(C)(C)S(=O)N1Cc2cc(C(=O)NCc3ccc(Oc4ccccc4)cc3)nc(-c3cccc(-c4cccc(F)c4)c3)c2[C@@H]1CCO` (some centres undefined) returned a viability index under setting [1] of 1.02 ± 0.034.

For the compound `Cc1ccc(S(=O)(=O)N2CC[C@@H]3[C@H](CO)Nc4ccc(-c5cccc(C(=O)N(C)C)c5)cc4[C@@H]32)cc1`, the viability index under setting [1] was 0.77 ± 0.034.
